PubChem BioAssay AID1159577 (Broad Institute, 2015)
Screen size: about 1,300 compounds; about 240 (18%) were called active. About 8% were inconclusive and are not listed. Only a sample is shown. Measured potencies and affinities stand elsewhere. Unmarked numbers belong to inactive results. No rule for the calls is given here.

Assay: HepG2 cell cytotoxicity, dose response, cytotoxicity control, cherry-picked samples (AID 1159577);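 also: 0% = neutral control wells and -100% = positive control wells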
Settings: HepG2 cytotoxicity counterscreen, plate reader; series mostly up to 19.5 µM; activity change, negative = cytotoxicity: at the top concentration

Row | SMILES | activity change, negative = cytotoxicity
1 | COc1ccc2c3c(n(C)c2c1)[C@@H](CO)N(C(=O)C1CC1)CC31CCN(C(=O)Nc2cccc(F)c2)CC1 | 8.54%
2 | COc1ccc2c3c([nH]c2c1)[C@@H](CO)N(C(=O)C1CCCCC1)CC31CCN(Cc2nccs2)CC1 | 2.26%
3 | COc1ccc2c3c([nH]c2c1)[C@H](CO)N(C(=O)C1CCCCC1)CC31CCN(Cc2nccs2)CC1 | 40.4%
4 | COc1ccc2c3c(n(C)c2c1)[C@H](CO)N(C(=O)C1CC1)CC31CN(C(=O)C2CCOCC2)C1 | -8.82% [at 21 µM]
5 | O=C(C[C@@H]1C[C@H]2c3cc(NS(=O)(=O)c4ccc(F)cc4)ccc3O[C@H]2[C@H](CO)O1)N1CCc2ccccc2C1 | 2.2%
6 | COc1cccc(CN2[C@@H](CO)[C@H](c3ccccc3)C23CN(C(=O)C2CCOCC2)C3)c1 | -7.26%
7 | CN(C)c1ccc2c(c1)[C@H]1C[C@H](CC(=O)NCc3ccc(Oc4ccccc4)cc3)O[C@H](CO)[C@H]1O2 | -25.6%
8 | CCCC(=O)N1CCC2(CC1)CN(S(=O)(=O)c1ccc(C)cc1)[C@@H](CO)c1[nH]c3cc(OC)ccc3c12 | -5.02%
9 | C[C@H]1CN([C@@H](C)CO)C(=O)c2c(c3ccccc3n2C)-c2ccccc2CO[C@@H]1CN(C)C(=O)Nc1ccc(-c2ccccc2)cc1 | 16.4%
10 | O=C(Nc1ccc(C(F)(F)F)cc1)N1[C@@H]2CNC[C@H]1C2c1ccc(/C=C/c2ccccc2)cc1 (some centres undefined) | 3.2% [at 21 µM]
11 | O=S(=O)(Cc1ccccc1)N1[C@H](CO)[C@@H](c2ccccc2)C12CN(CCC(F)(F)F)C2 | 10.8% [at 21 µM]
12 | CC(C)(C)[S@@](=O)N1Cc2cc(C(=O)NCCN3CCCCC3)nc(-c3cccc(-c4cccc(C#N)c4)c3)c2[C@H]1CCO | 13.2%
13 | COc1ccc(C#Cc2ccc3c(c2)[C@H]2[C@H](CCN2C(=O)C2CCC2)[C@@H](CO)N3)cc1 | 5.22%
14 | CN(C)CC(=O)N1[C@H](CO)[C@H](c2ccc(C#CC3CCCCC3)cc2)[C@@H]1C#N | -13.4%
15 | C[C@@H]1CN([C@H](C)CO)C(=O)c2cccc(NS(=O)(=O)c3ccccc3)c2O[C@H]1CN(C)Cc1ccc(-c2ccccc2)cc1 | 9%
16 | C/C=C/c1ccc([C@@H]2[C@H](CO)N(CC3CC3)C23CN(C(=O)c2ccc4c(c2)OCO4)C3)cc1 | 0.389%
17 | O=C(c1ccc(F)cc1)N1CC(=O)N2[C@H](CO)[C@@H](c3ccc(/C=C/c4ccccc4)cc3)[C@@H]2C1 | -4.72%
18 | N#Cc1ccc(-c2ccc([C@@H]3[C@@H]4CN(C(=O)Nc5ccc6c(c5)OCO6)C[C@H]3N4)cc2)cc1 | 16.2% [at 21 µM]
19 | O=C(C[C@H]1CC[C@@H]2[C@H](COC[C@@H](O)CN2C(=O)Nc2ccc3c(c2)OCO3)O1)N1CCN(c2ccccc2)CC1 | -4.46%
20 | CN(C)C(=O)c1cccc(-c2ccc3c(c2)[C@H]2[C@H](CCN2C(=O)C2CC2)[C@@H](CO)N3)c1 | -3.67%
21 | C/C=C/c1ccc([C@@H]2[C@H](CO)N(CC3CCCC3)C23CN(C(=O)CC2CC2)C3)cc1 | 3.95%
22 | CCC(=O)N1CCC2(CC1)CN(S(=O)(=O)c1ccccc1)[C@@H](CO)c1[nH]c3cc(OC)ccc3c12 | 9.94%
23 | N#C[C@@H]1[C@H](c2ccccc2-c2cccc(F)c2)[C@H](CO)N1C(=O)C1CCCC1 | 10.2%

Row | SMILES | activity change, negative = cytotoxicity
24 | C[C@H](CO)N1C[C@H](C)[C@H](CN(C)S(=O)(=O)c2cccs2)OCc2ccccc2-c2c(n(C)c3ccccc23)C1=O | 23.9%
25 | C[C@@H]1CN([C@@H](C)CO)C(=O)c2cc(C#Cc3ccccc3)cnc2O[C@H]1CN(C)C(=O)CCN1CCCCC1 | -30.7%
26 | C[C@@H]1CN([C@@H](C)CO)C(=O)c2cc(C#Cc3ccccc3)cnc2O[C@H]1CN(C)C(=O)CN(C)C | 15.6%
27 | COc1cccc(C#Cc2cnc3c(c2)C(=O)N([C@H](C)CO)C[C@H](C)[C@@H](CN(C)C(=O)C2CCCCC2)O3)c1 | 13.6%
28 | C[C@@H]1CN([C@H](C)CO)C(=O)c2cc(C#CCc3ccccc3)cnc2O[C@H]1CN(C)C(=O)C1CCC1 | 27.8%
29 | C[C@@H]1CN([C@H](C)CO)C(=O)c2cc(C#Cc3cccc(F)c3)cnc2O[C@@H]1CN(C)C(=O)C1CCCCC1 | 14.4%
30 | C[C@H]1CN([C@@H](C)CO)C(=O)c2cc(C#Cc3cccc(F)c3)cnc2O[C@@H]1CN(C)C(=O)C1CCCCC1 | 13.3%
31 | COc1cccc(C#Cc2cnc3c(c2)C(=O)N([C@@H](C)CO)C[C@H](C)[C@@H](CN(C)C(=O)C2CCCCC2)O3)c1 | -0.176%
32 | C[C@H](CO)N1C[C@H](C)[C@H](CN(C)C(=O)C2CCCCC2)Oc2ncc(C#Cc3cccc(F)c3)cc2C1=O | 12.7%
33 | COCC(=O)Nc1ccc2c(c1)OC[C@H](C)N(Cc1ccncc1)C[C@H](C)[C@@H](OC)CN(C)C2=O | 7.21%
34 | C[C@H](CO)N1C[C@H](C)[C@H](CN(C)C(=O)C2CC2)Oc2cc(C#Cc3ccccc3)ccc2S1(=O)=O | -10.6%
35 | C[C@@H]1CN([C@@H](C)CO)C(=O)c2c(c3ccccc3n2C)-c2ccccc2CO[C@H]1CN(C)Cc1cccc(C(=O)Nc2ccccc2N)c1 | 0.959%
36 | CO[C@H]1CN(C)C(=O)c2ccc(NS(=O)(=O)CC(F)(F)F)cc2OC[C@@H](C)N(Cc2nccs2)C[C@H]1C | 23.1%
37 | COc1ccccc1-c1cccc(-c2nc(C(=O)Nc3nccs3)cc3c2[C@H](CCO)N(C(C)=O)C3)c1 | 3.78%
38 | C[C@@H]1CN([C@@H](C)CO)C(=O)c2ccccc2-c2ccccc2CO[C@H]1CN(C)C(=O)Nc1cccc(Cl)c1Cl | 16.1%
39 | COc1ccc(CN2C[C@@H](C)[C@H](OC)CN(C)C(=O)c3cc(NC(=O)c4nc5ccccc5s4)ccc3OC[C@H]2C)cc1 | -2.5% [at 21 µM]
40 | CCCN(C)C[C@H]1Oc2ncc(C#Cc3ccccc3OC)cc2C(=O)N([C@H](C)CO)C[C@H]1C | -14.8%
41 | CCCN(C)C[C@H]1Oc2ncc(C#Cc3ccc(F)cc3)cc2C(=O)N([C@@H](C)CO)C[C@H]1C | -9.44%
42 | COc1cccc(NC(=O)N2[C@@H](CO)[C@@H](c3ccccc3)[C@@H]2CNC(C)C)c1 | 0.63%
43 | C[C@@H]1CN([C@@H](C)CO)C(=O)c2cccc(NC(=O)Nc3ccccc3)c2O[C@@H]1CN(C)C(=O)Nc1ccccc1 | -10.5%
44 | COc1ccc2c3c([nH]c2c1)[C@@H](CO)N(C(=O)Nc1cccc(F)c1)CC31CN(CC2CCOCC2)C1 | -16.3%
45 | COc1ccc2c3c([nH]c2c1)[C@H](CO)N(C(=O)Nc1ccc(F)cc1)CC31CCN(C(=O)c2ccccn2)CC1 | 16.5%
46 | COc1ccc2c3c([nH]c2c1)[C@H](CO)N(C(=O)Nc1ccc(F)cc1)CC31CCN(Cc2cc(-c3ccccc3)on2)CC1 | -22.1%

Row | SMILES | activity change, negative = cytotoxicity
47 | COc1ccc2c3c([nH]c2c1)[C@H](CO)N(C(=O)Nc1ccc(F)cc1)CC31CCN(S(=O)(=O)c2cccc(F)c2)CC1 | -1.31%
48 | O=C(C1CCCCC1)N1[C@H](CO)[C@@H](c2ccccc2)C12CN(Cc1cccc(Cl)c1)C2 | -17.7%
49 | CN(C)c1ccc2c(c1)[C@@H]1C[C@@H](CC(=O)NCc3cc(F)ccc3F)O[C@@H](CO)[C@@H]1O2 | -2.86%
50 | CC(C)(C)[S@](=O)N1Cc2cc(C(=O)N[C@@H]3CCN(Cc4ccccc4)C3)nc(-c3cccc(-c4cccnc4)c3)c2[C@@H]1CCO | 25% [at 21 µM]
51 | C/C=C/c1ccc2c(c1)[C@@H]1[C@@H](CCN1C(=O)C1CCCC1)[C@H](CO)N2 | 24.7%
52 | O=C(C1CCCC1)N1CC2(C1)[C@@H](c1ccccc1)[C@H](CO)N2Cc1ccc(Cl)cc1 | 5.85% [at 21 µM]
53 | CO[C@@H]1CN(C)C(=O)c2cc(NC(=O)Nc3ccc(C(F)(F)F)cc3)ccc2OC[C@H](C)NC[C@H]1C | -34.1%
54 | CO[C@H]1CN(C)C(=O)c2cc(NC(=O)Nc3ccc(C(F)(F)F)cc3)ccc2OC[C@H](C)NC[C@H]1C | 5.35%
55 | CO[C@H]1CN(C)C(=O)c2cc(NC(=O)Nc3cccc(Cl)c3)ccc2OC[C@H](C)NC[C@H]1C | -15.7%
56 | CO[C@@H]1CN(C)C(=O)c2cc(NC(=O)Nc3ccc(C(F)(F)F)cc3)ccc2OC[C@H](C)NC[C@@H]1C | -6.48%
57 | CO[C@@H]1CN(C)C(=O)c2cc(NC(=O)Nc3cccc(Cl)c3)ccc2OC[C@H](C)NC[C@H]1C | -4.09%
58 | CO[C@@H]1CN(C)C(=O)c2cc(NC(=O)Nc3cccc(Cl)c3)ccc2OC[C@@H](C)NC[C@@H]1C | -5.39%
59 | CO[C@@H]1CN(C)C(=O)c2cc(NC(=O)Nc3ccc(C(F)(F)F)cc3)ccc2OC[C@@H](C)NC[C@@H]1C | -9.95%
60 | Cc1ccccc1S(=O)(=O)N1[C@H](CO)[C@@H](c2ccc(C#CC3CC3)cc2)[C@@H]1C#N | 19.9%
61 | CCCNC(=O)N1[C@H](C#N)[C@H](c2ccc(-c3ccccc3F)cc2)[C@@H]1CO | -24%
62 | COc1ccc(C#Cc2cnc3c(c2)C(=O)N([C@H](C)CO)C[C@H](C)[C@H](CN(C)S(=O)(=O)c2cccc(F)c2)O3)cc1OC | 2.52%
63 | COc1ccc(CN2CC3(CCN(C(=O)c4ccccc4)CC3)c3c([nH]c4cc(OC)ccc34)[C@@H]2CO)cc1 | -8.87%
64 | O=C(c1ccc(F)cc1)N1CC(=O)N2[C@H](CO)[C@H](c3ccc(-c4cccnc4)cc3)[C@H]2C1 | 10.8%
65 | O=C(C1CCOCC1)N1[C@H](CO)[C@@H](c2ccccc2)C12CN(Cc1cccc(Cl)c1)C2 | 15.3%
66 | COc1ccc(-c2ccc([C@@H]3[C@H]4CN(C(=O)NC(C)C)CC(=O)N4[C@H]3CO)cc2)cc1 | 1.65%
67 | COc1ccc2c3c(n(C)c2c1)[C@H](CO)N(C(=O)Nc1ccc(F)cc1)CC31CCN(S(=O)(=O)c2cccc(F)c2)CC1 | -7.75%
68 | CN1c2ccc(-c3cccc(C#N)c3)cc2[C@H]2[C@H](CCN2S(=O)(=O)c2ccccc2F)[C@H]1CO | 27.2%
69 | CCCN(C)C[C@@H]1Oc2cc(C#Cc3cccnc3)ccc2S(=O)(=O)N([C@H](C)CO)C[C@@H]1C | -7.54%
